We go through 40 compounds from PubChem BioAssay (NCI).

Molecules are shown by their SMILES. The panel holds about 79,000 compounds, 15% with a hit somewhere; the sample as a whole holds those more often. Values without a mark were called inactive. Activity calls are given as the source filed them. Rule as the data show it: active = growth inhibition above about 70%; inactive = the rest. Where a SMILES comes first, the peptide text is derived from it. [ ]: non-standard residue; d: D form. ξ: configuration not given here. ξA = CC(N)C(=O)O

The first assay is described as follows: NCI Yeast Anticancer Drug Screen. Data for the rad50 strain (AID 155).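 Also: 0% = growth of vehicle-only cultures of the same strain.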 The following applies: S. cerevisiae rad50 strain growth inhibition; at 50.0 µM; active compounds read high. The method in brief: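 Inhibition values express reduced yeast growth in compound-treated cultures relative to vehicle-treated controls.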
Take `NC(=O)N=P(c1ccccc1)(c1ccccc1)c1ccccc1`: the growth inhibition was -9.9%.
The same measure, in the same setting: the result for `CC(=O)c1ccc(CCCCc2ccc([N+](=O)[O-])cc2)cc1` reads -4.2%.
For `O=S1(=O)C2CCC(C2)C1Cl` (stereo not given), the growth inhibition is 4.5%.
In the case of `O=C(CNCc1ccccc1)NC(Cc1ccccc1)c1ccccc1` (stereo not given), the growth inhibition was 8.15%.
In the case of `COc1cc(C2C3=C(CCC3=O)Oc3cc4c(cc32)OCO4)cc(OC)c1OC` (stereo not given), the growth inhibition was 2.55%.
With `Cc1cc(C)n(-c2nc(-n3nc(C)cc3C)nc(-n3nc(C)cc3C)n2)n1`, the growth inhibition was -34.2%.
`CC(=O)Oc1cc(C)ccc1C`: the growth inhibition was -2.7%.
For `C=CCNC(=S)Nc1ccccc1`, the growth inhibition was -1.8%.
Turning to `O=C1OCc2nc3c(c(-c4ccccc4C(F)(F)F)c21)C(=O)OC3`, the growth inhibition is -40.1%.
As to `COc1ccc(C(CC(=O)c2ccccc2)SCCN2CCOCC2)cc1` (stereo not given), the growth inhibition is 4.25%.
As for `C=CCN(N=O)C(=O)NCCCCC(NC(C)=O)C(=O)NCc1ccccc1` (stereo not given), the growth inhibition was -10.2%.
Turning to `Cc1ccc(S(=O)(=O)SCC(=O)c2ccc(Br)cc2)cc1`, the growth inhibition is 27.4%.
The same measure, in the same setting: the result for `CCOC(=O)CC(=O)Cc1oc2c(C(C)=O)c(O)c(C)c(O)c2c1C` reads -0.8%; that for `N#CC(=O)Nc1cccc(Cl)c1`, -13.1%; that for `CC(C)CN1CC(=O)N2Cc3ccccc3CN2C(=O)C1`, -28.6%.
On the same count and under the same terms, for `CC[N+](C)(CC)CCOc1nc2c(c(=O)n(C)c(=O)n2C)n1C` the value was -9.5%; for `Cc1ccccc1C(=O)Oc1ccccc1Cl`, 12%; for `COc1ccc(C2NC(C(=O)O)Cc3c2[nH]c2ccccc32)cc1OC` (stereo not given), -12.2%.
On the same count and under the same terms, the result for `O=C(Cc1ccccc1)c1ccccc1C(=O)NCc1ccccc1` reads -5.8%; that for `CCCS(=O)(=O)CCCCCCCCCCC(=O)O`, -5.45%; that for `O=C(O)c1ccc(O)cn1`, -4.8%.
With `CCOC(=O)COc1c(C)cccc1Cl`, the growth inhibition is 4.2%.
On the same count and under the same terms, the result for `CC1c2c(ccc3ccccc23)CCC1CC1CCCc2ccc3ccccc3c21` (stereo not given) reads 45.6%; that for `COc1ccc(C2C(Cl)C(=O)N2NC(=O)Cc2ccccc2)cc1` (stereo not given), -10.6%.
For the compound `COC(=O)/C(C)=C/C=C/C(C)C(O)C(C)C1OC(CC(OC)OC)C(C)C(O)C1C` (stereo not given), the growth inhibition is 28.9%.
The same measure, in the same setting: for `OC(c1cc2ccccc2c2ccccc12)C1CCCCN1` (stereo not given) the value was 21.9%.
Consider `CN=C1NC(C)(C)C2CCC(C)(CC2)S1`, for which the growth inhibition is 8.35%.
Consider `Oc1cc2nc3ccccc3nc2c2ccc(Br)cc12`, for which the growth inhibition was -12.8%.
The same measure, in the same setting: for `CC1CC=CCC1C(=O)OC/C=C/COC(=O)C1CC=CCC1C` (stereo not given) the value was 29.4%.
Same read-out and setting: the result for `CCN(C(=S)Nc1cccc(C(F)(F)F)c1)c1ccccc1` reads 38.1%.
`c1ccc2c(c1)CCCN2c1ncnc2ccccc12`: the growth inhibition is -10.2%.
Regarding `CCCCCOc1nc2c(c(=O)n(C)c(=O)n2C)n1C`, the growth inhibition is -0.4%.
As for `CC(=O)/C=C(\O)c1c(C)[nH]c2ccccc12`, the growth inhibition is -16%.
With `CC(=O)[CH-]C(=O)c1ccccc1.CC(=O)[CH-]C(=O)c1ccccc1.CCCCCCCCCCCCCCCCCC(=O)[O-].CCCCCCCCCCCCCCCCCC(=O)[O-].[Ti+4]`, the growth inhibition is 11.2%.
On to `Nc1ccc(S(=O)(=O)O)c(N)c1`, for which the growth inhibition is 10.2%.
`Cc1cc(NS(=O)(=O)c2ccc(N=[N+]([O-])c3ccc(S(=O)(=O)Nc4cc(C)on4)cc3)cc2)no1`: the growth inhibition was 10.8%.
For `COc1ccc(N2C(=O)C3CC(c4ccc(Br)cc4)c4c([nH]c5ccccc45)C3C2=O)cc1` (stereo not given), the growth inhibition is 1.7%.
As to `O=c1ncccn1C1OC(CO)C(O)C1F` (stereo not given), the growth inhibition was 4.75%.
With `CCCCCCP(=O)(CCCCCC)C1CCCCC1`, the growth inhibition was 98.1% (active).
With `CC(NC(=O)CNC(=O)CNC(=O)CNC(=O)CN)C(=O)O` (stereo not given) (H-GGGG[ξA]-OH), the growth inhibition is -26.9%.

A further assay can be described thus: NCI Yeast Anticancer Drug Screen. Data for the mec2-1 strain (AID 157). Conditions: S. cerevisiae mec2-1 strain, at 50.0 µM, active compounds read high. The method in brief: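 Mutant yeast (mec2-1) grown with compound; growth inhibition relative to vehicle control reported.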
Turning to `NC(=O)N=P(c1ccccc1)(c1ccccc1)c1ccccc1`, the growth inhibition is 12.6%.
Same read-out and setting: the result for `CC(=O)c1ccc(CCCCc2ccc([N+](=O)[O-])cc2)cc1` reads -17.8%.
As to `O=S1(=O)C2CCC(C2)C1Cl` (stereo not given), the growth inhibition is 2.75%.
Turning to `O=C(CNCc1ccccc1)NC(Cc1ccccc1)c1ccccc1` (stereo not given), the growth inhibition is -14.3%.
In the case of `COc1cc(C2C3=C(CCC3=O)Oc3cc4c(cc32)OCO4)cc(OC)c1OC` (stereo not given), the growth inhibition is 17.1%.
For `Cc1cc(C)n(-c2nc(-n3nc(C)cc3C)nc(-n3nc(C)cc3C)n2)n1`, the growth inhibition is -32.2%.
As to `CC(=O)Oc1cc(C)ccc1C`, the growth inhibition is -0.5%.
Still for that read-out and setting: for `C=CCNC(=S)Nc1ccccc1` the value was -9.95%; for `O=C1OCc2nc3c(c(-c4ccccc4C(F)(F)F)c21)C(=O)OC3`, -66.6%; for `COc1ccc(C(CC(=O)c2ccccc2)SCCN2CCOCC2)cc1` (stereo not given), 0.85%.
For `C=CCN(N=O)C(=O)NCCCCC(NC(C)=O)C(=O)NCc1ccccc1` (stereo not given), the growth inhibition is -22.6%.
`Cc1ccc(S(=O)(=O)SCC(=O)c2ccc(Br)cc2)cc1`: the growth inhibition was -15.4%.
For `CCOC(=O)CC(=O)Cc1oc2c(C(C)=O)c(O)c(C)c(O)c2c1C`, the growth inhibition is 7%.
Regarding `N#CC(=O)Nc1cccc(Cl)c1`, the growth inhibition was -8.05%.
`CC(C)CN1CC(=O)N2Cc3ccccc3CN2C(=O)C1`: the growth inhibition was -10.2%.
Regarding `CC[N+](C)(CC)CCOc1nc2c(c(=O)n(C)c(=O)n2C)n1C`, the growth inhibition was -6.85%.
On to `Cc1ccccc1C(=O)Oc1ccccc1Cl`, for which the growth inhibition is 17.7%.
Still for that read-out and setting: for `COc1ccc(C2NC(C(=O)O)Cc3c2[nH]c2ccccc32)cc1OC` (stereo not given) the value was -5.6%.
Take `O=C(Cc1ccccc1)c1ccccc1C(=O)NCc1ccccc1`: the growth inhibition is -3.45%.
Regarding `CCCS(=O)(=O)CCCCCCCCCCC(=O)O`, the growth inhibition is -11.4%.
Same read-out and setting: for `O=C(O)c1ccc(O)cn1` the value was -7.05%; for `CCOC(=O)COc1c(C)cccc1Cl`, 0.6%.
For the compound `CC1c2c(ccc3ccccc23)CCC1CC1CCCc2ccc3ccccc3c21` (stereo not given), the growth inhibition is -6.15%.
The same measure, in the same setting: the result for `COc1ccc(C2C(Cl)C(=O)N2NC(=O)Cc2ccccc2)cc1` (stereo not given) reads -11.9%.
With `COC(=O)/C(C)=C/C=C/C(C)C(O)C(C)C1OC(CC(OC)OC)C(C)C(O)C1C` (stereo not given), the growth inhibition was 22.2%.
For the compound `OC(c1cc2ccccc2c2ccccc12)C1CCCCN1` (stereo not given), the growth inhibition is 16.9%.
For the compound `CN=C1NC(C)(C)C2CCC(C)(CC2)S1`, the growth inhibition is 14.9%.
With `Oc1cc2nc3ccccc3nc2c2ccc(Br)cc12`, the growth inhibition is -7.45%.
As to `CC1CC=CCC1C(=O)OC/C=C/COC(=O)C1CC=CCC1C` (stereo not given), the growth inhibition is -19.9%.
In the case of `CCN(C(=S)Nc1cccc(C(F)(F)F)c1)c1ccccc1`, the growth inhibition is 22.9%.
With `c1ccc2c(c1)CCCN2c1ncnc2ccccc12`, the growth inhibition was -8.45%.
Same read-out and setting: the result for `CCCCCOc1nc2c(c(=O)n(C)c(=O)n2C)n1C` reads -2.55%.
As for `CC(=O)/C=C(\O)c1c(C)[nH]c2ccccc12`, the growth inhibition was 9%.
On to `CC(=O)[CH-]C(=O)c1ccccc1.CC(=O)[CH-]C(=O)c1ccccc1.CCCCCCCCCCCCCCCCCC(=O)[O-].CCCCCCCCCCCCCCCCCC(=O)[O-].[Ti+4]`, for which the growth inhibition was -11.2%.
Same read-out and setting: the result for `Nc1ccc(S(=O)(=O)O)c(N)c1` reads 9.05%.
Take `Cc1cc(NS(=O)(=O)c2ccc(N=[N+]([O-])c3ccc(S(=O)(=O)Nc4cc(C)on4)cc3)cc2)no1`: the growth inhibition was -30.1%.
Consider `COc1ccc(N2C(=O)C3CC(c4ccc(Br)cc4)c4c([nH]c5ccccc45)C3C2=O)cc1` (stereo not given), for which the growth inhibition is -14.4%.
On to `O=c1ncccn1C1OC(CO)C(O)C1F` (stereo not given), for which the growth inhibition was -6.7%.
Take `CCCCCCP(=O)(CCCCCC)C1CCCCC1`: the growth inhibition was 99.5% (active).
Turning to `CC(NC(=O)CNC(=O)CNC(=O)CNC(=O)CN)C(=O)O` (stereo not given) (H-GGGG[ξA]-OH), the growth inhibition is -30.9%.
